The record followed here is PubChem BioAssay (NCI).

Molecules are shown by their SMILES. Compounds without any hit were thinned out: in the full panel of roughly 79,000, 15% have a hit. Unmarked numbers belong to inactive results. Activity calls are given as the source filed them. Cut-off read from the data, not from the text of the source: active = growth inhibition above about 70%; inactive = the rest.

Test [1] is described as follows: NCI Yeast Anticancer Drug Screen. Data for the rad50 strain (AID 155).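 Note: 0% = growth of vehicle-only cultures of the same strain.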 The settings on record: S. cerevisiae rad50 strain growth inhibition, active compounds read high. Summed up:
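Genetically altered yeast (DNA repair pathway); compound treatment; growth inhibition vs vehicle ctrl.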

Test [2] can be described thus: NCI Yeast Anticancer Drug Screen. Data for the mec2-1 strain (AID 157). The settings on record: S. cerevisiae mec2-1 strain, active compounds read high. The method in brief: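 Test agents were screened against the mec2-1 yeast strain, with defined DNA repair or cell cycle alteration. Growth was scored as inhibition against vehicle-only controls.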
A short description of test [3]: NCI Yeast Anticancer Drug Screen. Data for the sgs1 mgt1 strain (AID 161).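 Note: 0% = growth of cultures given vehicle only.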 The settings on record: S. cerevisiae sgs1 mgt1 strain, active compounds read high. The method in brief: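 Read-out: growth inhibition vs vehicle controls. Cells: mutant yeast strain deficient in DNA damage repair.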
The nature of test [4]: NCI Yeast Anticancer Drug Screen. Data for the cln2 rad14 strain (AID 165).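 Note: 0% = growth equal to vehicle treated cultures.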 The settings on record: S. cerevisiae cln2 rad14 strain, active compounds read high. The method in brief:
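Growth of compound-exposed yeast (cln2 rad14 genotype) measured and expressed as inhibition relative to vehicle.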

Test [5] is described as follows: NCI Yeast Anticancer Drug Screen. Data for the bub3 strain (AID 167). The settings on record: S. cerevisiae bub3 mutant strain, active compounds read high. Summed up:
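Yeast carrying a defined mutation is treated with each compound, and growth is compared with that of vehicle-exposed cells to give inhibition.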

Test [6] is described as follows: NCI Yeast Anticancer Drug Screen. Data for the mlh1 rad18 strain (AID 175). The settings on record: S. cerevisiae mlh1 rad18 strain growth inhibition, active compounds read high. The method in brief: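 In this whole-cell yeast screen, a strain with altered DNA damage repair is challenged with compound, and its growth is measured against matched vehicle-treated controls.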

The mark [7] stands for this setting: at 5.0 µM (retest, dose inferred, filed as 0.5).
Where [8] appears, read: at 50.0 µM (retest, dose inferred, filed as 5.0).

For `S=C(N/N=C/c1ccccn1)N1CC2CCC(CC2)C1`, the growth inhibition in test [1] (setting [7]) is 99% (active); in test [1] (setting [8]) it was 100% (active); in test [1] (at 50.0 µM), 90.2% (active); in test [2] (setting [7]), 99% (active); in test [2] (setting [8]), 100% (active); in test [2] (at 50.0 µM), 93.5% (active). The growth inhibition in test [3] (setting [7]) was 98% (active); in test [3] (setting [8]) it was 99% (active); in test [3] (at 50.0 µM) it was 92% (active); in test [4] (setting [7]), 97% (active); in test [4] (setting [8]), 100% (active); in test [4] (at 50.0 µM), 93.2% (active). Further, the growth inhibition in test [5] (setting [7]) is 99% (active); in test [5] (setting [8]), 99% (active); in test [5] (at 50.0 µM), 92.7% (active); in test [6] (setting [7]), 99% (active); in test [6] (setting [8]), 99% (active); in test [6] (at 50.0 µM), 89.7% (active).
In the case of `C=CCN1CCC(OC(=O)C(O)(C#CC)C2CCCC2)CC1` (stereo not given), the growth inhibition in test [1] (setting [7]) was 40%; in test [1] (setting [8]) it was 72% (active); in test [1] (at 50.0 µM), 68.9%; in test [2] (setting [7]) it was 31%; in test [2] (setting [8]) it was 62%; in test [2] (at 50.0 µM), 50.9%. For the same molecule, the growth inhibition in test [3] (setting [7]) was 40%; in test [3] (setting [8]), 71% (active); in test [3] (at 50.0 µM), 71.9% (active); in test [4] (setting [7]) it was 35%; in test [4] (setting [8]) it was 76% (active); in test [4] (at 50.0 µM), 58.6%. Moreover, the growth inhibition is 21% in test [5] (setting [7]); 78% (active) in test [5] (setting [8]); 61.8% in test [5] (at 50.0 µM); 17% in test [6] (setting [7]); 66% in test [6] (setting [8]); 64% in test [6] (at 50.0 µM).
Regarding `C[C@H]1CC[C@@H]2[C@@H](C)[C@H]3[C@H](C[C@H]4[C@@H]5CC=C6C[C@@H](O)CC[C@]6(C)[C@H]5CC[C@]34C)N2C1`, the growth inhibition was 27% in test [1] (setting [7]); 98% (active) in test [1] (setting [8]); 58% in test [1] (at 50.0 µM); 28% in test [2] (setting [7]); 99% (active) in test [2] (setting [8]); 93.5% (active) in test [2] (at 50.0 µM). Besides, the growth inhibition in test [3] (setting [7]) was 44%; in test [3] (setting [8]), 99% (active); in test [3] (at 50.0 µM), 93.2% (active); in test [4] (setting [7]), 28%; in test [4] (setting [8]), 98% (active); in test [4] (at 50.0 µM), 91.2% (active). Besides, the growth inhibition in test [5] (setting [7]) was 48%; in test [5] (setting [8]), 99% (active); in test [5] (at 50.0 µM) it was 93% (active); in test [6] (setting [7]), 56%; in test [6] (setting [8]), 98% (active); in test [6] (at 50.0 µM), 86.6% (active).
As to `O=S(=O)(CCCCl)SCCCCl`, the growth inhibition in test [1] (setting [7]) was 11%; in test [1] (setting [8]) it was 99% (active); in test [1] (at 50.0 µM), 99.4% (active); in test [2] (setting [7]) it was 15%; in test [2] (setting [8]), 99% (active); in test [2] (at 50.0 µM), 99.5% (active). Also, the growth inhibition in test [3] (setting [7]) is 18%; in test [3] (setting [8]), 100% (active); in test [3] (at 50.0 µM), 99.5% (active); in test [4] (setting [7]), 23%; in test [4] (setting [8]) it was 99% (active); in test [4] (at 50.0 µM) it was 99.7% (active). Besides, the growth inhibition was 22% in test [5] (setting [7]); 100% (active) in test [5] (setting [8]); 99.7% (active) in test [5] (at 50.0 µM); 19% in test [6] (setting [7]); 99% (active) in test [6] (setting [8]); 99.5% (active) in test [6] (at 50.0 µM).
Take `CS/C(=N\C(=S)Nc1ccccc1)Nc1ccccc1`: the growth inhibition in test [1] (setting [7]) was 0%; in test [1] (setting [8]), 95% (active); in test [1] (at 50.0 µM) it was 99.2% (active); in test [2] (setting [7]), 25%; in test [2] (setting [8]) it was 94% (active); in test [2] (at 50.0 µM), 99.4% (active). Moreover, the growth inhibition in test [3] (setting [7]) is 38%; in test [3] (setting [8]), 97% (active); in test [3] (at 50.0 µM), 96.3% (active); in test [4] (setting [7]), 22%; in test [4] (setting [8]), 96% (active); in test [4] (at 50.0 µM), 97.3% (active). The growth inhibition is 34% in test [5] (setting [7]); 98% (active) in test [5] (setting [8]); 99% (active) in test [5] (at 50.0 µM); 22% in test [6] (setting [7]); 95% (active) in test [6] (setting [8]); 98.1% (active) in test [6] (at 50.0 µM).
`COC(=O)/C(C#N)=C1\NC(=O)CC(c2ccccc2)C1C#N` (stereo not given): the growth inhibition in test [1] (setting [7]) is 12%; in test [1] (setting [8]), 20%; in test [1] (at 50.0 µM), -25.2%; in test [2] (setting [7]), 9%; in test [2] (setting [8]) it was 16%; in test [2] (at 50.0 µM) it was -27.1%. For the same molecule, the growth inhibition in test [3] (setting [7]) is 21%; in test [3] (setting [8]), 20%; in test [3] (at 50.0 µM), 9.25%; in test [4] (setting [7]), 5%; in test [4] (setting [8]), 19%; in test [4] (at 50.0 µM), -1.3%. The growth inhibition in test [5] (setting [7]) is 10%; in test [5] (setting [8]) it was 13%; in test [5] (at 50.0 µM), -0.9%; in test [6] (setting [7]) it was 23%; in test [6] (setting [8]) it was 18%; in test [6] (at 50.0 µM), -16.7%.
`CN(C)CC1(C)CC/C(=C\c2ccc(Cl)cc2)C1=O` (stereo not given): the growth inhibition in test [1] (setting [7]) is 3%; in test [1] (setting [8]), 28%; in test [1] (at 50.0 µM) it was 62%; in test [2] (setting [7]), -14%; in test [2] (setting [8]), 16%; in test [2] (at 50.0 µM), 38.2%. In addition, the growth inhibition in test [3] (setting [7]) is 7%; in test [3] (setting [8]), 39%; in test [3] (at 50.0 µM) it was 67.7%; in test [4] (setting [7]), 10%; in test [4] (setting [8]) it was 36%; in test [4] (at 50.0 µM), 52.5%. Further, the growth inhibition was 15% in test [5] (setting [7]); 65% in test [5] (setting [8]); 35.4% in test [5] (at 50.0 µM); 9% in test [6] (setting [7]); 57% in test [6] (setting [8]); 71.1% (active) in test [6] (at 50.0 µM).
As to `C#CC(CC(C)CC(C)(C)C)NC` (stereo not given), the growth inhibition in test [1] (setting [7]) is 2%; in test [1] (setting [8]), 91% (active); in test [1] (at 50.0 µM) it was 97.2% (active); in test [2] (setting [7]), 2%; in test [2] (setting [8]), 58%; in test [2] (at 50.0 µM) it was 85.5% (active). The growth inhibition was 0% in test [3] (setting [7]); 97% (active) in test [3] (setting [8]); 96.8% (active) in test [3] (at 50.0 µM); 7% in test [4] (setting [7]); 53% in test [4] (setting [8]); 76% (active) in test [4] (at 50.0 µM). In addition, the growth inhibition in test [5] (setting [7]) is 2%; in test [5] (setting [8]), 86% (active); in test [5] (at 50.0 µM), 92.3% (active); in test [6] (setting [7]) it was 1%; in test [6] (setting [8]) it was 73% (active); in test [6] (at 50.0 µM) it was 96% (active).
With `Cc1cccc2c1NC(c1c(C)[nH]c3ccccc13)C2` (stereo not given), the growth inhibition in test [1] (setting [7]) was 1%; in test [1] (setting [8]), 10%; in test [1] (at 50.0 µM), 28.8%; in test [2] (setting [7]), -1%; in test [2] (setting [8]), 5%; in test [2] (at 50.0 µM), 25.3%. For the same molecule, the growth inhibition in test [3] (setting [7]) is -4%; in test [3] (setting [8]), 8%; in test [3] (at 50.0 µM), 27.2%; in test [4] (setting [7]) it was 0%; in test [4] (setting [8]) it was -2%; in test [4] (at 50.0 µM), 30.4%. For the same molecule, the growth inhibition in test [5] (setting [7]) was -3%; in test [5] (setting [8]) it was 17%; in test [5] (at 50.0 µM), 30.1%; in test [6] (setting [7]), -3%; in test [6] (setting [8]) it was -22%; in test [6] (at 50.0 µM), 67.2%.
On to `CCCCP(CCCC)(CCCC)=C(C(=O)OC)C(C(=O)OC)=C1SC(C(=O)OC)=C(C(=O)OC)S1`, for which the growth inhibition in test [1] (setting [7]) is 18%; in test [1] (setting [8]), 39%; in test [1] (at 50.0 µM), -4.9%; in test [2] (setting [7]), 4%; in test [2] (setting [8]) it was 16%; in test [2] (at 50.0 µM), 10.3%. The growth inhibition was 63% in test [3] (setting [7]); 26% in test [3] (setting [8]); -9.3% in test [3] (at 50.0 µM); 47% in test [4] (setting [7]); 38% in test [4] (setting [8]); 13.1% in test [4] (at 50.0 µM). Besides, the growth inhibition in test [5] (setting [7]) was 79% (active); in test [5] (setting [8]) it was 47%; in test [5] (at 50.0 µM) it was -7.6%; in test [6] (setting [7]), 23%; in test [6] (setting [8]), 51%; in test [6] (at 50.0 µM) it was 4.8%.
